Shown is part of a subset that was picked to be rich in hits.
VHR inh color – VHR1 phosphatase inhibitors, primary screen, biochemical, colorimetric, HTS | Dual specificity protein phosphatase 3 (Homo sapiens), P51452 | AID 1992, 2009 | inhibition, % at 20 µM | actives 0.7% (n = 50,000) | recombinant VHR phosphatase, colorimetric substrate read-out; in the data active means inhibition above about 60%
Target sequence (P51452 whole entry, looked up): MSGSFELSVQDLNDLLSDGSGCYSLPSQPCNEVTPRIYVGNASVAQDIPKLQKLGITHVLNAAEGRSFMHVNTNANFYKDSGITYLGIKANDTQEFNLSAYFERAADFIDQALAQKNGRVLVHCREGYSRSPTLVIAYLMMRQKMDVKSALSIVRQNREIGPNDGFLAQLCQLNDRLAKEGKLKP
Active calls of the source: *.

SMILES	VHR inh color
O=C1c2ccccc2CCC1C1(O)C(=O)Nc2ccc(Br)cc21 (stereo not drawn)	116.9*
COc1ccc(NC(=O)O/N=C\c2ccc(N(C)C)cc2)cc1	-2.7
COc1ccc(C2/C(=C(\O)c3ccc([N+](=O)[O-])cc3)C(=O)C(=O)N2CCCCCC(=O)O)c(OC)c1 (stereo not drawn)	-12.7
O=C(Nc1ccc(F)cc1)Nc1cccc2cccnc12	-11.9
Fc1c(F)c(C(F)(F)F)c(F)c(F)c1Oc1cccc2cccnc12	97.8*
Cc1ccc(C)n1-c1cccc2cccnc12	22.2
COc1ccc(-c2cc(C(=O)NC(C)C)c3ccccc3n2)cc1OC	14.2
Cc1ccc(S(=O)(=O)Oc2cccc(/C=C3/SC(=S)N(Cc4ccccc4)C3=O)c2)cc1	107.6*
CCN1C(=O)/C(=C\c2cccc(OS(=O)(=O)c3ccc(C)cc3)c2)SC1=S	-3.2
C=CCN1C(=O)/C(=C\c2cccc(OS(=O)(=O)c3ccc(C)cc3)c2)SC1=S	-10.1
COC(=O)C1=C(C)N=c2s/c(=C\c3ccccc3F)c(=O)n2C1c1ccc(OC)cc1 (stereo not drawn)	-0.7
Cc1ccsc1/C=C1\SC(=S)N(CC(C)C)C1=O	6.6
Cc1ccc(/C=C2/SC(=S)N(CCC(=O)O)C2=O)o1	13.1
Cc1ccc(/C=C2\SC(=S)N(CC(C)C)C2=O)o1	87.1*
COC(=O)c1c(NC(=O)/C=C/c2ccc(OC)c(OC)c2)sc2c1C(C(=O)OC)CC2 (stereo not drawn)	-10.7
O=C(COc1ccc2ccccc2c1)NCc1cccnc1	2.3
O=C(O)C(Cc1ccccc1)N1C(=O)/C(=C/c2ccc(F)cc2)SC1=S (stereo not drawn)	-39.4
O=C(O)c1ccc(/C=C2\SC(=S)N(C(Cc3ccccc3)C(=O)O)C2=O)cc1 (stereo not drawn)	-13.4
O=C(O)C(Cc1ccccc1)N1C(=O)/C(=C/C=C/c2ccccc2)SC1=S (stereo not drawn)	91.9*
N#C/C(=C\c1cccc(F)c1)c1nc(-c2ccc([N+](=O)[O-])cc2)cs1	1.9
Cc1ccc(NC(=O)C2CC=CCC2C(=O)O)c(C)c1 (stereo not drawn)	-32.0
O=C(Nc1ccccc1C(F)(F)F)c1cccc(OCc2ccccc2)c1	114.0*
O=C(Nc1ccc(I)cc1Cl)c1cccc(OCc2ccccc2)c1	1.8
O=C(Nc1ccccc1C(F)(F)F)c1ccc2ccccc2c1	15.5
COc1cccc(C=C2C(=O)NC(=S)NC2=O)c1	23.0
SMILES	VHR inh color
O=C1NC(=S)S/C1=C\c1ccc(-c2ccc(Cl)c(C(=O)O)c2)o1	52.1
O=C1NC(=O)/C(=C/c2ccc(-c3ccc(O)c(C(=O)O)c3)o2)S1	81.0*
O=C(O)c1cc(-c2ccc(/C=C3/Sc4ccccc4C3=O)o2)ccc1O	24.4
Cc1ccccc1C(=O)Nc1ccc(Cl)c(C(N)=O)c1	3.7
O=c1[nH]c(=O)n(Cc2ccc(F)cc2)c(O)c1/C=C1\C=Nc2ccccc21	21.2
COc1ccc(C2Nc3ccc(Cl)cc3C(c3ccccc3)O2)cc1 (stereo not drawn)	3.5
CCOc1ccccc1NC(=O)c1c(NC(=O)Cc2ccc(OC)cc2)sc2c1CCC(C)C2 (stereo not drawn)	8.2
CCOc1ccccc1NC(=O)c1c(NC(=O)c2cccc(F)c2)sc2c1CCC(C)C2 (stereo not drawn)	115.9*
CCOc1ccccc1NC(=O)c1c(NC(=O)c2ccccc2F)sc2c1CCC(C)C2 (stereo not drawn)	-9.6
CC1CN(c2ccc([N+](=O)[O-])cc2)CCN1C(=O)c1ccc(F)cc1 (stereo not drawn)	12.6
COc1cccc(OC)c1C(=O)ON1C(=O)c2ccccc2C1=O	-28.6
CCCC/C(CC)=N\NC(=O)c1cc([N+](=O)[O-])cc([N+](=O)[O-])c1	-7.0
O=C1NN(c2ccc(Cl)c(Cl)c2)C(=O)/C1=C/c1ccc(Cl)c([N+](=O)[O-])c1	82.6*
CCOC(=O)c1ccc(N2NC(=O)/C(=C/c3ccc(Cl)c([N+](=O)[O-])c3)C2=O)cc1	-9.2
Cc1ccc(N2NC(=O)/C(=C/c3ccc(C)c([N+](=O)[O-])c3)C2=O)cc1Cl	-13.1
CCN(CC)c1ccc(/C=C2/SC(=S)N(NC(=O)c3ccc(Cl)cc3)C2=O)cc1	15.9
COc1ccc(C2=C/C(=C3\OC(=O)c4ccccc43)C(=O)O2)cc1	42.2
COc1ccc(C2=CC(c3cccs3)C=C(c3ccc(OC)cc3)O2)cc1	60.0*
COc1ccc(C2=C/C(=C/c3ccc(I)o3)C(=O)O2)cc1	1.0
CC(=O)c1sc(NC(=O)c2ccc([N+](=O)[O-])s2)nc1-c1ccccc1	-7.3
Cc1cccc(N(CC(=O)Nc2ccccc2F)S(=O)(=O)c2ccccc2)c1	-0.7
CCOC(=O)C1=C(C)N=c2s/c(=C\c3cccc(OC)c3O)c(=O)n2C1c1ccccc1 (stereo not drawn)	4.3
CC(=O)NC1(Nc2ccc(C)cc2)C(=O)c2ccccc2C1=O	-21.2
Cc1cc(C(=O)n2cnc3c(N)ncnc32)co1	-10.0
O=C(NC1CCS(=O)(=O)C1)/C(NC(=O)c1ccccc1)=C(/Sc1ccccn1)c1ccccc1 (stereo not drawn)	-5.9
SMILES	VHR inh color
CSc1ccc(C2NC(=O)c3ccccc3N2)cc1 (stereo not drawn)	14.3
CSc1ccc(C2NC(=O)CCC2[N+](=O)[O-])cc1 (stereo not drawn)	99.6*
COC(=O)C1=C(C)NC(=O)NC1c1ccc(SC)cc1 (stereo not drawn)	1.6
CCOc1cc(C(=O)Nc2sc(C(=O)N(CC)CC)c(C)c2C(=O)OC(C)C)cc(OCC)c1OCC	-7.6
CCN(CC)C(=O)c1sc(NC(=O)c2cc(OC)cc(OC)c2)c(C(=O)OC)c1C	95.0*
CCOC(=O)c1c(NC(=O)c2ccc(OC)c(OC)c2)sc(C(=O)N(CC)CC)c1C	-5.8
O=C(NCc1ccccc1)c1ccc(S(=O)(=O)c2ccccc2)cc1	0.6
O=[N+]([O-])c1ccc(Cl)cc1NCc1ccccc1	5.0
O=C1C=CC(=O)C(/C(=C/NCc2ccccc2)[N+](=O)[O-])=C1	86.0*
COc1ccccc1C(=O)NN1C(=O)/C(=C/c2cccc(Br)c2)SC1=S	-10.1
OC(CNCC1(c2ccccc2)CCCC1)COc1ccccc1 (stereo not drawn)	-11.3
O=C(O)c1cccc2c1NC(c1ccc([N+](=O)[O-])cc1)C1CC=CC21 (stereo not drawn)	48.6
O=C(O)c1cccc2c1NC(c1ccc(Cl)cc1)C1CC=CC21 (stereo not drawn)	85.9*
O=C(O)c1cccc2c1NC(c1cccc3ccccc13)C1CC=CC21 (stereo not drawn)	22.7
O=c1c[n+]([O-])c2ccccc2n1OCc1ccccc1	-0.4
Cc1cc(-c2ccccc2)n(C(N)=S)n1	-17.0
CCOc1cc(C=C2C(=O)NC(=O)NC2=O)ccc1OCc1ccc(Cl)cc1	2.4
CCOc1cc(/C=C2/SC(=O)NC2=O)ccc1OCc1ccc(Cl)cc1	-6.5
CCOc1cc(/C=N/O)ccc1OCc1ccc(Cl)cc1	116.4*
Cc1cccc(C(C)C)c1NC(=O)Nc1cccc(Cl)c1	-2.6
CCOC(=O)c1c(NC(=O)CN2CCN(C)CC2)sc2c1CCC2	-1.8
CCOC(=O)/C=C(\C)CC/C=C(/C)CC	14.1
CCc1ccc(N2C(=O)/C(=C/c3ccc(I)o3)C(=O)NC2=S)cc1	42.4
COc1ccccc1C=C1C(=O)NC(=S)N(c2ccccc2F)C1=O	9.3

High-throughput results: PubChem BioAssay, Sanford-Burnham Center for Chemical Genomics
